“And” between values parts separate entries of the source, which are not always exact repeats. Identical values can stand only once. Screen size: about 5,500 compounds; about 2,000 (36%) were called active. Inconclusive results (about 18%) are left out. No stated cut-off is given here; in the data, active means normalized growth mostly below about 0.91 (no sharp cut-off); inconclusive means no clear call, values can overlap the other calls; inactive means mostly above about 0.92. The list shows a part of the results.
Assay: chemical genetic growth profiling, strain panel (AID 1159580);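 further: tested at 20 µM; growth read once vehicle control cultures reached saturation at 30 °C; 1 = growth at the plate median or of vehicle wells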
Details: growth OD
[1] = S. cerevisiae deletion strains, locus YAL013W, strain DEP1, stronger effect = lower value
[2] = S. cerevisiae deletion strains, locus YBR229C, strain ROT2, stronger effect = lower value
[3] = S. cerevisiae deletion strains, locus YDL101C, strain DUN1, stronger effect = lower value
[4] = S. cerevisiae deletion strains, locus YDR150W, strain NUM1, stronger effect = lower value
[5] = S. cerevisiae deletion strains, locus YEL061C, strain CIN8, stronger effect = lower value
[6] = S. cerevisiae deletion strains, locus YGR078C, strain PAC10, stronger effect = lower value
[7] = S. cerevisiae deletion strains, locus YGR229C, strain SMI1, stronger effect = lower value
[8] = S. cerevisiae deletion strains, locus YHR030C, strain SLT2, stronger effect = lower value
[9] = S. cerevisiae deletion strains, locus YJR043C, strain POL32, stronger effect = lower value
[10] = S. cerevisiae deletion strains, locus YJR075W, strain HOC1, stronger effect = lower value
[11] = S. cerevisiae deletion strains, locus YLR039C, strain RIC1, stronger effect = lower value
[12] = S. cerevisiae deletion strains, locus YLR262C, strain YPT6, stronger effect = lower value
[13] = S. cerevisiae deletion strains, locus YMR263W, strain SAP30, stronger effect = lower value
[14] = S. cerevisiae deletion strains, locus YNL153C, strain GIM3, stronger effect = lower value
[15] = S. cerevisiae deletion strains, locus YNL322C, strain KRE1, stronger effect = lower value
[16] = S. cerevisiae deletion strains, locus YOL006C, strain TOP1, stronger effect = lower value
[17] = S. cerevisiae deletion strains, locus YPL055C, strain LGE1, stronger effect = lower value
[18] = S. cerevisiae deletion strains, locus YPL241C, strain CIN2, stronger effect = lower value
[19] = S. cerevisiae deletion strains, locus YAL040C, strain CLN3, stronger effect = lower value
[20] = S. cerevisiae deletion strains, locus YCL061C, strain MRC1 (second series), stronger effect = lower value
[21] = S. cerevisiae deletion strains, locus YDR363W, strain ESC2, stronger effect = lower value
[22] = S. cerevisiae deletion strains, locus YER002W, strain NOP16, stronger effect = lower value
[23] = S. cerevisiae deletion strains, locus YMR307W, strain GAS1, stronger effect = lower value
[24] = S. cerevisiae deletion strains, locus YNL175C, strain NOP13, stronger effect = lower value
[25] = S. cerevisiae deletion strains, locus YNL197C, strain WHI3, stronger effect = lower value
[26] = S. cerevisiae deletion strains, locus YNL224C, strain SQS1, stronger effect = lower value
[27] = S. cerevisiae deletion strains, locus YOR083W, strain WHI5 (second series), stronger effect = lower value
[28] = S. cerevisiae deletion strains, locus YHR079C, strain IRE1, stronger effect = lower value
[29] = S. cerevisiae deletion strains, locus YJL095W, strain BCK1, stronger effect = lower value
[30] = S. cerevisiae deletion strains, locus YJR066W, strain TOR1, stronger effect = lower value
[31] = S. cerevisiae deletion strains, locus YLR113W, strain HOG1, stronger effect = lower value
[32] = S. cerevisiae deletion strains, locus YNL183C, strain NPR1, stronger effect = lower value
[33] = S. cerevisiae deletion strains, locus YOR231W, strain MKK1, stronger effect = lower value
[34] = S. cerevisiae deletion strains, locus YPL256C, strain CLN2, stronger effect = lower value

Measured: normalized growth

CCN(CC)C(=O)c1[nH]c(C)c(C)c1C
inactive: [1] 1.01 | [2] 1 | S. cerevisiae deletion strains, locus YCL061C, strain MRC1, stronger effect = lower value 1.01 | [3] 0.994 | [4] 1.01 | [5] 0.985 | [6] 1.01 | [7] 1.02 | [8] 1 | S. cerevisiae deletion strains, locus YHR087W, strain rtc3, stronger effect = lower value 0.998 | [9] 0.997 | [10] 1.01 | [11] 1.02 | S. cerevisiae deletion strains, locus YLR058C, strain SHM2 (second series), stronger effect = lower value 1.01 | S. cerevisiae deletion strains, locus YLR085C, strain ARP6, stronger effect = lower value 1.03 | [12] 0.995 | S. cerevisiae deletion strains, locus YML094W, strain GIM5, stronger effect = lower value 1.02 | S. cerevisiae deletion strains, locus YMR219W, strain ESC1, stronger effect = lower value 1.02 | [13] 1.01 | [14] 1 | S. cerevisiae deletion strains, locus YNL298W, strain CLA4 (second series), stronger effect = lower value 1.01 | [15] 0.985 | S. cerevisiae deletion strains, locus YNR030W, strain Alg12, stronger effect = lower value 1 | [16] 1.04 | [17] 1.02 | [18] 0.994 | S. cerevisiae deletion strains, locus YPR135W, strain CTF4, stronger effect = lower value 1.06

COC(=O)[C@@H]1[C@H]2C[C@H]3c4[nH]c5ccccc5c4CCN3C[C@@H]2CC[C@@H]1O
inactive: [1] 0.98 | [19] 1.03 | [20] 0.99 | [4] 1.01 | [21] 0.981 | [22] 1 | [6] 0.987 | [10] 0.98 | [13] 0.987 | [23] 1 | [24] 1 | [25] 0.984 | [26] 0.981 | [15] 0.952 | [27] 0.975 | [17] 0.983

O=C(O)Cc1cnc[nH]1
inactive: [1] 1.04 | [19] 1.04 | [20] 1.02 | [4] 1.04 | [21] 1.02 | [22] 1.01 | [8] 0.992 | [28] 1.01 | [29] 1 | [30] 0.985 | [31] 1 | [14] 1.03 | [24] 1 | [32] 0.938 | [25] 1.01 | [26] 1 | [15] 1.02 | [27] 1.01 | [33] 1 | [18] 1.01 | [34] 1

CC12CCC3c4ccc(OC(=O)c5ccccc5)cc4CCC3C1CCC2O (stereo unspecified)
inactive: S. cerevisiae deletion strains, locus YBR021W, strain FUR4, stronger effect = lower value 1.06 | [2] 1 | S. cerevisiae deletion strains, locus YCL029C, strain bik1, stronger effect = lower value 1 | S. cerevisiae deletion strains, locus YDL035C, strain GPR1, stronger effect = lower value 1 | S. cerevisiae deletion strains, locus YDL074C, strain BRE1, stronger effect = lower value 0.981 | [3] 0.992 | S. cerevisiae deletion strains, locus YDL134C, strain PPH21, stronger effect = lower value 1 | S. cerevisiae deletion strains, locus YDL185W, strain tfp1, stronger effect = lower value 0.999 | S. cerevisiae deletion strains, locus YDL192W, strain arf1, stronger effect = lower value 0.995 | S. cerevisiae deletion strains, locus YDR101C, strain arx1, stronger effect = lower value 0.99 | S. cerevisiae deletion strains, locus YDR162C, strain NBP2, stronger effect = lower value 1.02 | S. cerevisiae deletion strains, locus YDR318W, strain mcm21, stronger effect = lower value 0.99 | S. cerevisiae deletion strains, locus YDR388W, stronger effect = lower value 0.993 | S. cerevisiae deletion strains, locus YDR502C, strain sam2, stronger effect = lower value 1 | [5] 1.01 | S. cerevisiae deletion strains, locus YER110C, stronger effect = lower value 1 | S. cerevisiae deletion strains, locus YER155C, strain BEM2, stronger effect = lower value 1.01 | S. cerevisiae deletion strains, locus YER167W, strain BCK2, stronger effect = lower value 1 | S. cerevisiae deletion strains, locus YGL078C, strain dbp3, stronger effect = lower value 1 | S. cerevisiae deletion strains, locus YGL086W, strain mad1, stronger effect = lower value 1 | S. cerevisiae deletion strains, locus YGL248W, strain PDE1, stronger effect = lower value 0.992 | S. cerevisiae deletion strains, locus YGR135W, strain pre9, stronger effect = lower value 0.997 | [7] 1.02 | S. cerevisiae deletion strains, locus YGR252W, strain gcn5, stronger effect = lower value 1 | [8] 1.01 and 1.03 | S. cerevisiae deletion strains, locus YHR079C, strain IRE1 (second series), stronger effect = lower value 1 | [28] 1.05 | S. cerevisiae deletion strains, locus YHR094C, strain hxt1, stronger effect = lower value 0.995 | S. cerevisiae deletion strains, locus YHR129C, strain ARP1, stronger effect = lower value 1 | S. cerevisiae deletion strains, locus YHR200W, strain rpn10, stronger effect = lower value 1 | S. cerevisiae deletion strains, locus YIL066C, strain RNR3, stronger effect = lower value 1 | S. cerevisiae deletion strains, locus YIL073C, strain SPO22, stronger effect = lower value 1.03 | S. cerevisiae deletion strains, locus YIL125W, strain kgd1, stronger effect = lower value 0.994 | S. cerevisiae deletion strains, locus YIR030C, strain dcg1, stronger effect = lower value 0.997 | [29] 0.958 and 1.01 | S. cerevisiae deletion strains, locus YJL134W, strain LCB3, stronger effect = lower value 1.01 | S. cerevisiae deletion strains, locus YJL168C, strain set2, stronger effect = lower value 0.989 | S. cerevisiae deletion strains, locus YJL187C, strain SWE1 (second series), stronger effect = lower value 1 | [9] 1.01 | [30] 0.963 | [10] 1.01 | S. cerevisiae deletion strains, locus YKL009W, strain mrt4, stronger effect = lower value 1 | S. cerevisiae deletion strains, locus YKL068W, stronger effect = lower value 1.01 | S. cerevisiae deletion strains, locus YKL085W, strain MDH1 (second series), stronger effect = lower value 1 | S. cerevisiae deletion strains, locus YKL085W, strain MDH1, stronger effect = lower value 1 | S. cerevisiae deletion strains, locus YKL190W, strain CNB1, stronger effect = lower value 1.01 | S. cerevisiae deletion strains, locus YKR001C, strain vps1, stronger effect = lower value 0.945 | [11] 0.755 | S. cerevisiae deletion strains, locus YLR058C, strain SHM2, stronger effect = lower value 1.01 | S. cerevisiae deletion strains, locus YLR102C, strain apc9, stronger effect = lower value 0.991 | [31] 1.02 | S. cerevisiae deletion strains, locus YLR268W, strain sec22, stronger effect = lower value 1 | S. cerevisiae deletion strains, locus YLR330W, strain CHS5, stronger effect = lower value 1.02 | S. cerevisiae deletion strains, locus YLR342W, strain FKS1 (second series), stronger effect = lower value 0.999 | S. cerevisiae deletion strains, locus YLR371W, strain rom2, stronger effect = lower value 0.995 | S. cerevisiae deletion strains, locus YLR418C, strain cdc73, stronger effect = lower value 0.949 | S. cerevisiae deletion strains, locus YML016C, strain PPZ1, stronger effect = lower value 1.01 | S. cerevisiae deletion strains, locus YML032C, strain rad52, stronger effect = lower value 0.992 | S. cerevisiae deletion strains, locus YML124C, strain tub3, stronger effect = lower value 0.999 | S. cerevisiae deletion strains, locus YMR078C, strain ctf18, stronger effect = lower value 0.988 | S. cerevisiae deletion strains, locus YMR223W, strain ubp8, stronger effect = lower value 1 | [13] 1.01 | [23] 1.22 | S. cerevisiae deletion strains, locus YNL067W, strain RPL9B, stronger effect = lower value 1.01 | S. cerevisiae deletion strains, locus YNL128W, strain TEP1, stronger effect = lower value 1.04 | [14] 0.997 | [32] 0.934 | S. cerevisiae deletion strains, locus YNL233W, strain BNI4, stronger effect = lower value 0.97 | S. cerevisiae deletion strains, locus YNL250W, strain rad50, stronger effect = lower value 1 | S. cerevisiae deletion strains, locus YNL271C, strain bni1, stronger effect = lower value 0.992 | S. cerevisiae deletion strains, locus YNL298W, strain CLA4, stronger effect = lower value 0.993 | S. cerevisiae deletion strains, locus YNL307C, strain MCK1, stronger effect = lower value 0.926 | S. cerevisiae deletion strains, locus YNR052C, strain pop2, stronger effect = lower value 1 | [16] 0.921 | S. cerevisiae deletion strains, locus YOL012C, strain htz1 0.873 | S. cerevisiae deletion strains, locus YOL147C, strain pex11, stronger effect = lower value 1 | S. cerevisiae deletion strains, locus YOR061W, strain CKA2, stronger effect = lower value 1 | S. cerevisiae deletion strains, locus YOR069W, strain VPS5, stronger effect = lower value 1.01 | S. cerevisiae deletion strains, locus YOR136W, strain idh2, stronger effect = lower value 1 | S. cerevisiae deletion strains, locus YOR144C, strain elg1, stronger effect = lower value 1 | S. cerevisiae deletion strains, locus YOR184W, strain ser1, stronger effect = lower value 0.974 | [33] 1.03 | S. cerevisiae deletion strains, locus YOR316C, strain cot1, stronger effect = lower value 0.992 | [17] 1 | [34] 1.06 | S. cerevisiae deletion strains, locus YPR119W, strain clb2, stronger effect = lower value 0.994 | S. cerevisiae deletion strains, locus YPR141C, strain kar3, stronger effect = lower value 1 | S. cerevisiae deletion strains, locus YPR163C, strain tif3, stronger effect = lower value 1.01 | S. cerevisiae deletion strains, locus YPR167C, strain met16, stronger effect = lower value 1 | S. cerevisiae deletion strains, strain wtn01, stronger effect = lower value 0.996 | S. cerevisiae strains, strain wild type, stronger effect = lower value 1
active: [12] 0.606
